Test results as given in PubChem BioAssay (NCI).
This is part of a sample that, as a whole, favours compounds with a hit. Of some 83,000 tested, about 20% had one in any assay.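 Assay: single dose, 48 h. Readout: percent growth (0 = no net growth; negative = cell death). Active: <10.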 Unmarked numbers belong to inactive results. Active and inactive are the calls of the source.

The compounds below were run on MDA-MB-468 breast (assay: NCI-60 one-dose screen, 48 h (100 = growth as untreated, 0 = no growth, -100 = all killed)). Details: 10 µM unless noted.

| SMILES | growth |
| --- | --- |
| C#CCN(C)CCCOc1ccc(NC(=O)CCCCCCC(=O)NO)cc1Cl | -0.749% (active) |
| COc1cc(-c2nc(/C=C3/C(=O)Nc4ccccc43)c3ccccn23)cc(OC)c1OC | 87.9% |
| CC1=C(C#N)C(C)(C)C(C#N)=C(C)N1 | 98.6% |
| CC1(C)CC(=O)c2c(nn(-c3ccc(Br)cc3)c2-c2cn(-c3ccccc3)nc2-c2cccnc2)C1 | 107% |
| CN1C(=O)N(C)C2Nn3c(s/c(=C\c4ccc(Cl)cc4Cl)c3=O)=NC21 (stereo not given) | 59% |
| O=C(O)c1ccc(N=CC(=O)c2ccc(-c3ccccc3)cc2)cc1 | 83.5% |
| COc1ccccc1N1CCN(CCn2c(=O)c3c(c4ccccc4n3C)n(C)c2=O)CC1 | 92% |
| COc1ccc(C2CC(=O)Nc3c2c(C)nn3-c2nc3ccccc3[nH]2)cc1OC (stereo not given) | 59.6% |
| COc1cc(/C=C2\CN(S(=O)(=O)c3ccccc3)C/C(=C\c3cc(CN4CCCCC4)c(O)c(OC)c3)C2=O)cc(CN2CCCCC2)c1O | 53.2% |
| Cc1c(-c2nc3ccc(F)cc3c(=O)[nH]2)c2ccccc2n1C | 6.2% (active) |
| NC(=S)N/N=C/c1ccc(OC(=O)COc2ccccc2)cn1 | 29.7% |
| Cc1ccc(NC(=O)CNc2cc(C(N)=O)cc(F)c2C)c(Cl)c1 | 105% |
| Cc1cc(N=Nc2ccc(-c3ccc(N=Nc4ccc(O)c(C(=O)O)c4)cc3)cc2)c(N)c(N=Nc2ccc(C(=O)O)cc2)c1N | 92.6% |
| Nc1cc2ccncc2c2ccccc12 | 71.7% |
| C=C1C(=O)O[C@H]2[C@H]1CC/C(COC(=O)/C=C/c1cccnc1)=C\CC[C@@]1(C)O[C@@H]21 | 10.9% |
| O=C(CCNCc1ccccc1)c1ccccc1 | 98.2% |
| COc1cccc2cc(N(C)c3nc(C)nc4c3CCC4)ccc12 | 18% |
| Nc1c(C(=O)Nc2ccc(C(F)(F)F)cc2)sc2nc(-c3cnccn3)cc(-c3cccs3)c12 | 69.9% |
| CC[C@]1(O)C[C@@H]2CN(CCc3c([nH]c4ccccc34)[C@@](C(=O)OC)(c3cc4c(cc3OC)N(C)[C@H]3[C@@](O)(C(N)=O)[C@H](O)[C@]5(CC)[C@@H]6C[C@@H]6CN6CC[C@]43[C@@H]65)C2)C1 | 43.8% |
| CCSc1cnnc2ccccc12 | 105% |

| SMILES | growth |
| --- | --- |
| COc1cc(C(=O)n2nc(N3CCOCC3)c3cc(-n4cccc4)ccc32)cc(OC)c1OC | 49.2% |
| O=C(CCN1CCCCC1)c1ccc(Cl)cc1 | 94.3% |
| O=C(CCCn1c(=O)c2sc3ccccc3c2n2nnc(-c3ccccc3)c12)NCCc1cnc[nH]1 | -42.1% (active) |
| CCN(c1ccc(C(=O)N2CCN(c3ccccc3)CC2)cc1)S(C)(=O)=O | 92.5% |
| C#CCOc1ccc2ncnc(N3CCC(NC(=O)CCl)CC3)c2c1 | 15.4% [8.25 µM] |
| NC(=O)CSSCC(N)=O | 105% |
| C#CCn1c(-c2cccc(OCCCCl)c2)nc2c1c(=O)n(C)c(=O)n2C | 71.6% |
| COc1ccc(/C=C/c2nc3ccccc3c(=O)n2-c2ccc(C#Cc3ccc(C(C)(C)C)cc3)cc2C)c(OC)c1 | 97.9% |
| CCN(CC)CCCC(C)Nc1c2ccc(Cl)cc2nc2cc(OC)c(OC)cc12 (stereo not given) | -44% (active) |
| C=C(C)[C@@H]1C[C@@H]2Cc3ccc(Cl)c(C)c3N1O2 | 96.3% |
| CC1(C)C2CC1C1(/C=N\Nc3ccccc3)C(C2)C(C#N)(C#N)C1(C#N)C#N (stereo not given) | 94.8% |
| COc1cc(-c2nc3occn3c2-c2ccnc(NCCCNS(=O)(=O)c3ccccc3)n2)ccc1F | 5.92% (active) |
| O=C(CSc1nnc(-c2cccs2)n1-c1ccccc1)Nc1ccc(F)cc1 | 88.7% |
| CCCCCOC(=O)Nc1nc(=O)n(C2O[C@H](C)[C@@H](O)[C@H]2O)cc1F (stereo not given in full) | 99.1% |
| c1ccc2nc(-c3ccc4ccccc4n3)ccc2c1 | 78.9% |
| COc1cc(/C=C2\CCC/C(=C\c3cc(CN4CCOCC4)c(O)c(OC)c3)C2=O)cc(CN2CCOCC2)c1O | 31.5% |
| O=C/C=C/c1ccc([N+](=O)[O-])cc1 | 108% |
| COc1ccccc1CNCCCN1C(=O)c2ccc3c4c(ccc(c24)C1=O)C(=O)N(CCCNCCCCNCCCN)C3=O | -84.5% (active) |
| O=C(O/C(=C/c1ccccc1)C(F)(F)F)c1ccccc1 | 109% |
| NC(N)=NC(N)=Nc1cc2ccccc2c2ccccc12 | -14.2% (active) |
